# Assay results as given in PubChem BioAssay (NCI).
# The panel holds about 83,000 compounds, 20% with a hit somewhere; the sample as a whole holds those more often.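 Results are percent growth after 48 hours of single-concentration exposure. 100 means growth as in untreated cells, lower positive values show inhibition; negative values down to -100 show cell death.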 A number with no mark means an inactive call. Active and inactive are the calls of the source. The calls were made as follows: active = growth percent below 10; inactive = the rest.
# Tests used:
# Experiment in all cases: NCI-60 one-dose screen, 48 h (100 = growth as untreated, 0 = no growth, -100 = all killed)
# Conditions in all cases: 10 µM
# T-47D breast = test system: T-47D breast
# BT-549 breast = test system: BT-549 breast
# MDA-MB-435 melanoma = test system: MDA-MB-435 melanoma
# SW-620 colon = test system: SW-620 colon
# MCF7 breast = test system: MCF7 breast
# HCT-116 colon = test system: HCT-116 colon
# HCC-2998 colon = test system: HCC-2998 colon
# KM12 colon = test system: KM12 colon
# MDA-MB-468 breast = test system: MDA-MB-468 breast
Structure (SMILES),growth (T-47D breast),growth (BT-549 breast),growth (MDA-MB-435 melanoma),growth (SW-620 colon),growth (MCF7 breast),growth (HCT-116 colon),growth (HCC-2998 colon),growth (KM12 colon),growth (MDA-MB-468 breast)
COc1cc2oc(-c3cccc(C(=O)Nc4ccc(Cl)cc4)c3)cc(=O)c2c(OCCNC(=O)CNC(=O)OC(C)(C)C)c1OC,59%,51.2%,66.7%,110%,42%,41.6%,102%,48.6%,67.4%
Cn1c(O)c(N=Nc2nc(-c3cc4ccccc4oc3=O)cs2)c2cc(Br)ccc21,82.8%,59.6%,106%,99.8%,77.4%,48.9%,97.7%,95.5%,41.8%
O=C(NO)c1ccc(-c2nc3ccc4[nH]ncc4c3c3c2CCCC3)cc1,-8.47% (active),-50.2% (active),-78.1% (active),1.77% (active),-20.8% (active),2.92% (active),-67.4% (active),-28.3% (active),-90.3% (active)
O=C(O)CCCCCCCCCCN1C(=O)/C(=C/c2cnc(-c3ccccc3)s2)SC1=S,74.2%,106%,87%,44.1%,28.8%,31.8%,124%,24.6%,90.9%
Nc1cc(-c2cccc(C(=O)NCc3ccc4c(c3)OCO4)c2)ccn1,77.4%,96.8%,102%,110%,86.5%,95.1%,103%,106%,88.1%
O=C1Nc2cc(Cl)ccc2/C1=C/c1cccc(OCc2ccccc2)c1,14.7%,-21.8% (active),10.5%,8.71% (active),2.6% (active),3.32% (active),-39% (active),4.45% (active),11.9%
O=C1CCC(N2Cc3c(NCc4ccc(-c5ccccc5)cc4)cccc3C2=O)C(=O)N1 (configuration not stated),41.5%,23.4%,93.2%,51.3%,76%,74.7%,67.4%,75.3%,-12.6% (active)
Cc1ccc(-c2nc(Nc3ccc(S(N)(=O)=O)cc3)c3ccccc3n2)cc1,40.5%,75.7%,57%,32.2%,26.7%,34.7%,-9.82% (active),0.051% (active),44.2%
O=C1Nc2cc(-c3ccc(NC(=O)c4cccc([N+](=O)[O-])c4)cc3)ccc2/C1=C/c1ccc[nH]1,27.5%,120%,105%,79.8%,2.65% (active),103%,62.2%,14.5%,-10.9% (active)
Cc1ccc(CNC(=O)Cc2ccc3c(c2)CN(C2CCC(=O)NC2=O)C3=O)cc1 (configuration not stated),-4% (active),-46.4% (active),13.7%,4.15% (active),15.1%,65.2%,-23.5% (active),1.17% (active),-50.8% (active)
COc1ccc(C(=O)Nc2ccc(-c3ccc4c(c3)NC(=O)/C4=C\c3ccc[nH]3)cc2)cc1,14.5%,88.5%,30.4%,-14.7% (active),-31.9% (active),36.4%,31.3%,1.95% (active),-70% (active)
C/C(=N\NC(N)=S)c1ccc(Nc2nc(SC(C)C)nc(-c3ccccc3)c2C#N)cc1,57.3%,28.5%,82.6%,85.8%,64.2%,57.5%,59.2%,75.7%,28.2%
O=C(CSc1nnc(-c2ccc3nc(-c4ccccc4)[nH]c3c2)o1)Nc1ccc(Cl)cc1,23.8%,55%,40.2%,66.8%,16.3%,36.4%,22.2%,33%,55.8%
O=C(NO)c1ccc(Cn2ccc3c(Nc4ccccc4)ncnc32)cc1,-8.19% (active),27.4%,9.97% (active),-61.8% (active),14%,-9.89% (active),-30.1% (active),12.1%,-5.25% (active)
C/C(=C\c1ccc(O)cc1O)c1ccc2ccc(O)cc2[o+]1,56%,45.5%,21.4%,44.8%,22.2%,26.9%,61.4%,22.5%,64%
COc1ccc(C(=O)/C=C/c2cc(F)cc(C(F)(F)F)c2)cc1S(N)(=O)=O,6.93% (active),-73% (active),-56.2% (active),-90.6% (active),-90.6% (active),-55% (active),-89.6% (active),-82.4% (active),-93.2% (active)
O=C(Cn1cc(CSc2nnc3oc4ccccc4n23)nn1)Nc1ccc(Br)cc1,70.5%,92.1%,98.1%,108%,65.3%,82%,96.4%,85.7%,80.1%
O=c1[nH]c2ccccc2cc1CSc1ccc(Nc2nccc(-c3ccc4ccccc4c3)n2)cc1,86.8%,48.6%,69.8%,32.9%,19%,26.2%,63.5%,50.2%,-3.76% (active)
Clc1cccc(N/N=C/c2c[nH]c3ccccc23)n1,27.4%,3.11% (active),19.8%,52.1%,11.2%,23.4%,30.2%,9.99% (active),-10.1% (active)
Cc1cc(C)nc(SCC(=O)Nc2ccc(S(N)(=O)=O)cc2)n1,105%,132%,107%,116%,96.6%,111%,109%,107%,98.2%
CCOC(=O)C1=C(N)N(c2ccccc2)C2=C(C(=O)CC(C)(C)C2)C1c1ccc(Cl)cc1 (configuration not stated),29.5%,43.2%,22%,27.9%,17.4%,18.7%,42.9%,17.9%,33.2%
COc1cccc(-c2ccnc(/N=C(\N)Nc3ccc(S(=O)(=O)Nc4nc(C)cc(C)n4)cc3)n2)c1,88.4%,111%,109%,105%,75.9%,103%,114%,98%,115%
O=C(c1ccc([N+](=O)[O-])c([N+](=O)[O-])c1O)n1[nH]c(=O)c2ccccc2c1=O,49.8%,51.2%,53.7%,35.7%,30.5%,30.1%,106%,72.3%,0.114% (active)
COc1cccc(-c2nn(-c3ccccc3)cc2-c2ccnc(NCCCNC(=O)Nc3ccc(F)cc3)c2)c1,4.77% (active),-20.6% (active),-59% (active),14.5%,-15.5% (active),6.26% (active),-25.1% (active),5.44% (active),-54.7% (active)
COc1cc(/C=C/C(=O)c2ccc(C(F)(F)F)cc2)ccc1Oc1nc(Nc2ccc(F)cc2)nc(N(C)C)n1,44.6%,90.9%,80.1%,50.2%,30.8%,7.06% (active),97.9%,87.8%,66.4%
COc1ccc([C@H]2C(C(=O)c3ccc(Cl)cc3)C3(N[C@@H]2c2ccccc2)C(=O)Nc2ccc(Br)cc23)cc1 (some centres not stated),21.2%,21.9%,-36.6% (active),7.87% (active),-7.25% (active),1.73% (active),-41% (active),-5.82% (active),-7.76% (active)
COc1ccc(Nc2nc(N)n(Cc3cccc(Br)c3)n2)cc1,13.4%,-8.47% (active),-18.2% (active),18.3%,1.86% (active),12%,-13.1% (active),1.74% (active),-12.3% (active)
COC[C@@H](CC(C)C)N=C1NC(=O)/C(=C/c2ccc3ncsc3c2)N1,-7.77% (active),-10.9% (active),12.7%,5.92% (active),-17.7% (active),19.2%,15.5%,21%,-17.8% (active)
